Results as given in ChEMBL document CHEMBL1961873, “Compounds: GSK PKIS; Assays: Nanosyn kinase panel” (2012).

How the values were obtained:
[1] = biological target: T1, Serine/threonine-protein kinase D2 (Homo sapiens) (UniProt Q9BZL6); conditions: at 1 µM;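 also: mean value of PRKD2 inhibition, from the GSK PKIS screening panel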
T1 sequence (whole entry): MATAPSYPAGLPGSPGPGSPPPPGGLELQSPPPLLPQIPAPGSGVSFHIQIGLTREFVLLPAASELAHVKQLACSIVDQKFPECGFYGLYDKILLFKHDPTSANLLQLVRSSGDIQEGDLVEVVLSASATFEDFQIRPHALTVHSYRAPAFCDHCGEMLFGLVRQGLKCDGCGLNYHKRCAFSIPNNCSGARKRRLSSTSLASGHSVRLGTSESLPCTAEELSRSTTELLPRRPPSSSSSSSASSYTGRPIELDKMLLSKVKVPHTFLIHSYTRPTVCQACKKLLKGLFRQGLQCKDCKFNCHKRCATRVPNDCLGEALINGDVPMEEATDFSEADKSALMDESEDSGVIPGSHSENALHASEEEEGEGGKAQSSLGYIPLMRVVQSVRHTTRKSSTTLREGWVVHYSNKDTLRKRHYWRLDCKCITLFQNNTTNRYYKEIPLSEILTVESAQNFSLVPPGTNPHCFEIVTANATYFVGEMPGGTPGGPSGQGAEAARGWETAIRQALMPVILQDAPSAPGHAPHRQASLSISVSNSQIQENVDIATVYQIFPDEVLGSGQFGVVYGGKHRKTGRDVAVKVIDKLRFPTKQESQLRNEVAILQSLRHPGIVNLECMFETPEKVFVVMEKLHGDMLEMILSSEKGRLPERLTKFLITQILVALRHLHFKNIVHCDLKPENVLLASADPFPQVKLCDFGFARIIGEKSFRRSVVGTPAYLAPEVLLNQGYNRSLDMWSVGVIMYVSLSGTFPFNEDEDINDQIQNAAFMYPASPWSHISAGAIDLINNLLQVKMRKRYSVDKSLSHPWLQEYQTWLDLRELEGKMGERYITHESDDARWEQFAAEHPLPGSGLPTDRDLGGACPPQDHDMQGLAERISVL

[2] = biological target: T2, Serine/threonine-protein kinase D3 (Homo sapiens) (UniProt O94806); conditions: at 0.1 µM
T2 sequence (whole entry): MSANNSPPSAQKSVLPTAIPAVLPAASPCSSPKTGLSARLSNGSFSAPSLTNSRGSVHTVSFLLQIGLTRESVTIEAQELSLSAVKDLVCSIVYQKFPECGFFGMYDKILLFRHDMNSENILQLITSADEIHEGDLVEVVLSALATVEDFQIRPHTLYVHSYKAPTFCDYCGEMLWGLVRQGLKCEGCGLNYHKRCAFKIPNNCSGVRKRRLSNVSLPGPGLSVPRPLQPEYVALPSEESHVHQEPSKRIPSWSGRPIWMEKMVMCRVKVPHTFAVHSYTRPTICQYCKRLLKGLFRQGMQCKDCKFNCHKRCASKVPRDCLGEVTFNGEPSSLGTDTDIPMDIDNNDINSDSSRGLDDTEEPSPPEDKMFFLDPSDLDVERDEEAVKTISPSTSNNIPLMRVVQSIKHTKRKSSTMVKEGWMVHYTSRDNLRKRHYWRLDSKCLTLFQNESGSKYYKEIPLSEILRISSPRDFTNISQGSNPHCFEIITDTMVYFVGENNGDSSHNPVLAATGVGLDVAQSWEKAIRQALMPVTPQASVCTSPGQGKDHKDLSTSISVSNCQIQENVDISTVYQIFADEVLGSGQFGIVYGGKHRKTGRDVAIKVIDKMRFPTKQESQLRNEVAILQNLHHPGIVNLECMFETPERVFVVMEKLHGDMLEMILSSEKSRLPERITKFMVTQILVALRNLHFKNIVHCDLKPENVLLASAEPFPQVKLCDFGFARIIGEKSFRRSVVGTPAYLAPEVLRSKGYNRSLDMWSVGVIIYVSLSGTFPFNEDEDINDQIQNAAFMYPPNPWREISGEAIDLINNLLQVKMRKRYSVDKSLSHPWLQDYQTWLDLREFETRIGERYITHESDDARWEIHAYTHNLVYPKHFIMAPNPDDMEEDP

[3] = biological target: T2, Serine/threonine-protein kinase D3 (Homo sapiens); conditions: at 1 µM
[4] = biological target: T3, cGMP-dependent protein kinase 1 (Homo sapiens) (UniProt Q13976); conditions: at 0.1 µM
T3 sequence (whole entry): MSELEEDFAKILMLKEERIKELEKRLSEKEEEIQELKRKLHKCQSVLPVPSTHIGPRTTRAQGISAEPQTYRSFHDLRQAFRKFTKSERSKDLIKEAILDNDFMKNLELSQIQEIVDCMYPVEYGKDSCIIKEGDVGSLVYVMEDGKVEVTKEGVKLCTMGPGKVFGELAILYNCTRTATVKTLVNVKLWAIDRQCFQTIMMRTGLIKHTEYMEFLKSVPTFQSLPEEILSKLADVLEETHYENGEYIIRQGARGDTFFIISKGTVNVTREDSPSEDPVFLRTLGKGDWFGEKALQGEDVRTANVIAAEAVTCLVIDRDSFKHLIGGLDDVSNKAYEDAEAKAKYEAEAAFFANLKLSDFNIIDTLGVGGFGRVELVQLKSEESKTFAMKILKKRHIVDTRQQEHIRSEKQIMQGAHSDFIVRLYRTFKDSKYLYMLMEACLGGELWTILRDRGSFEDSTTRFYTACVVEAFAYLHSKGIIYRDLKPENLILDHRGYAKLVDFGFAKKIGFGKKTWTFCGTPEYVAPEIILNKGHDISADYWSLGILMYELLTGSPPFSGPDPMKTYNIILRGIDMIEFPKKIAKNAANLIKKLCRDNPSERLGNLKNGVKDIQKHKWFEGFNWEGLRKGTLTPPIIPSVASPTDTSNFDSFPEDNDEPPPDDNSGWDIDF

[5] = biological target: T3, cGMP-dependent protein kinase 1 (Homo sapiens); conditions: at 1 µM
[6] = biological target: T4, cGMP-dependent protein kinase 2 (Homo sapiens) (UniProt Q13237); conditions: at 0.1 µM
T4 sequence (whole entry): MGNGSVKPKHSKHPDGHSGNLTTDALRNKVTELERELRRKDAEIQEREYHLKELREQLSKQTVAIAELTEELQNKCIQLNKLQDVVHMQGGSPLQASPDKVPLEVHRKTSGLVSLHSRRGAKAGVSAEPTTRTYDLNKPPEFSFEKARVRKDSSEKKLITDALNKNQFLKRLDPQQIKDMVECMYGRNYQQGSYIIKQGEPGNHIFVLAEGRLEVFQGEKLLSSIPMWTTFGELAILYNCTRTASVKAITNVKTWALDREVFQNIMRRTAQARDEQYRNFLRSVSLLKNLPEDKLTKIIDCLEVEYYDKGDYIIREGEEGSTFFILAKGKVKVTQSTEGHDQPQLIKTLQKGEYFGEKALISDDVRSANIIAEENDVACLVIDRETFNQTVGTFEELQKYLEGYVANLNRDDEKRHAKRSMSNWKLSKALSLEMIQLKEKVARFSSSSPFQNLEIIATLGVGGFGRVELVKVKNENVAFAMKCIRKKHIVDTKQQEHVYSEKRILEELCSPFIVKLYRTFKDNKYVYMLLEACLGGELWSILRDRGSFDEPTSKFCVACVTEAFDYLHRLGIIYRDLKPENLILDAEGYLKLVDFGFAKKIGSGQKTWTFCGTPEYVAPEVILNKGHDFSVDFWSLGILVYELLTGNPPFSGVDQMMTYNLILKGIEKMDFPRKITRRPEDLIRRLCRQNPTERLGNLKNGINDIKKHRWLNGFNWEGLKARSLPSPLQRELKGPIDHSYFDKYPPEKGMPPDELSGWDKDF

[7] = biological target: T4, cGMP-dependent protein kinase 2 (Homo sapiens); conditions: at 1 µM
[8] = biological target: T5, cAMP-dependent protein kinase catalytic subunit PRKX (Homo sapiens) (UniProt P51817); conditions: at 0.1 µM
T5 sequence (whole entry): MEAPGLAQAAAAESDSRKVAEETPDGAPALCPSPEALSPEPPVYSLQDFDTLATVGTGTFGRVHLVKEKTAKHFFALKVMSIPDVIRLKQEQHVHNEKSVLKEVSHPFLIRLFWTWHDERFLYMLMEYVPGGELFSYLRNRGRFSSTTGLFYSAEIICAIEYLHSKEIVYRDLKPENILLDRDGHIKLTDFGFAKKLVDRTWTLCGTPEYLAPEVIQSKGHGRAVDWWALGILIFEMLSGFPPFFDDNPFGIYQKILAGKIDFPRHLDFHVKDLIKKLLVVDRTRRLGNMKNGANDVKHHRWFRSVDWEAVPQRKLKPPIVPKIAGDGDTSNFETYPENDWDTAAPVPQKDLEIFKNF

[9] = biological target: T5, cAMP-dependent protein kinase catalytic subunit PRKX (Homo sapiens); conditions: at 1 µM
[10] = biological target: Rho-associated protein kinase 1 (Homo sapiens) (UniProt Q13464); conditions: at 0.1 µM;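 also: values are mean percent inhibition of ROCK1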
Chain of Rho-associated protein kinase 1 (Homo sapiens) (Q13464 2-1354 limits assumed): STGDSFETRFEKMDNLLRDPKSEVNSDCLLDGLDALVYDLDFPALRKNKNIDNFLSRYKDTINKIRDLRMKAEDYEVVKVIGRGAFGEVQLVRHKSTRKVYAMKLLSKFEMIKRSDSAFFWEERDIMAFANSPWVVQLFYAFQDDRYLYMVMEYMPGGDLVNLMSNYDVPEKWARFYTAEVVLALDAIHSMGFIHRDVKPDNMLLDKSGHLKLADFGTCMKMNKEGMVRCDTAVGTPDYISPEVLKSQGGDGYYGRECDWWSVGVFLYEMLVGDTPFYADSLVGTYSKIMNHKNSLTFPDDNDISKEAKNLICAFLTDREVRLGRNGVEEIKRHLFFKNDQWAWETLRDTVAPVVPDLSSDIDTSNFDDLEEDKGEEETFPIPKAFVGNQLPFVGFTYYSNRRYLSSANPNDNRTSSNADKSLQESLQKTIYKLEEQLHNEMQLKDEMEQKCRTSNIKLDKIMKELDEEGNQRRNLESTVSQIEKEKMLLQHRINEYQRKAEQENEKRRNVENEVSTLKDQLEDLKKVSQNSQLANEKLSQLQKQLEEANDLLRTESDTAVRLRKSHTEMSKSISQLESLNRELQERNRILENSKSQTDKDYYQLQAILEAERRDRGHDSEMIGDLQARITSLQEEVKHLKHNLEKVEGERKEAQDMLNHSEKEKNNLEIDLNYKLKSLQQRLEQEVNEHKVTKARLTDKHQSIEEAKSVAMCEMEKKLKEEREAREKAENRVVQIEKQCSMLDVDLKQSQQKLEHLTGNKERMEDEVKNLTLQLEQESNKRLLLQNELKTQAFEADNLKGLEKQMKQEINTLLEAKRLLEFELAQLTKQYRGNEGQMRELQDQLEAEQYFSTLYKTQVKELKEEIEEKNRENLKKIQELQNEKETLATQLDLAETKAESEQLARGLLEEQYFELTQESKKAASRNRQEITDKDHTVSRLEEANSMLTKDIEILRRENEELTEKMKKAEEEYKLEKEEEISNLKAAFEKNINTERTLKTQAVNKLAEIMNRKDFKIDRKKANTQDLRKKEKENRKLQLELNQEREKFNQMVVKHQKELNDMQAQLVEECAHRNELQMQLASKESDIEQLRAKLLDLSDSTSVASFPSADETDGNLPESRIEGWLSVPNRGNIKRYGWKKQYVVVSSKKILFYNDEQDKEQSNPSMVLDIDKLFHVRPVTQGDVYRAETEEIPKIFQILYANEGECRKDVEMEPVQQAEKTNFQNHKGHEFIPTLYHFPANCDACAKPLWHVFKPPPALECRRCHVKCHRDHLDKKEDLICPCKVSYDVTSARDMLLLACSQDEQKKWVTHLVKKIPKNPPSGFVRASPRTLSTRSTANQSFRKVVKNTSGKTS

SMILES	inhibition [1] [%]	inhibition [2] [%]	inhibition [3] [%]	inhibition [4] [%]	inhibition [5] [%]	inhibition [6] [%]	inhibition [7] [%]	inhibition [8] [%]	inhibition [9] [%]	inhibition [10] [%]
O=C(O[C@H]1CN[C@H](C#Cc2cc3ncnc(Nc4ccc5c(cnn5Cc5ccccc5)c4)c3s2)C1)N1CCOCC1	1.12	0.01	1.45	-0.48	-0.54	-0.72	0.09	-0.58	-0.71	-2.14
CS(=O)(=O)CCNCc1ccc(-c2ccc3ncnc(Nc4ccc(OCc5ccccc5)cc4)c3c2)o1	2.54	3.53	3.51	2.37	1.88	2.69	2.6	1.54	1.49	1.22
Cn1c(-c2nonc2N)nc2cnccc21	10.4	2.73	8.54	3.02	15	6.01	38.7	2.45	6.56	10.8
COc1ccc2ncn(-c3cc(O[C@H](C)c4ccccc4C(F)(F)F)c(C(N)=O)s3)c2c1	1.77	-0.52	0.07	0.03	1.49	0.1	0.7	-0.2	-0.15	0.72
CCOc1ccc2c(-c3ccnc(Nc4cc(OC)cc(C(F)(F)F)c4)n3)cnn2n1	0.81	-0.03	1.2	0.85	7.21	0.36	2.15	0.62	0.2	-0.28
COc1c(C(N)=O)cc(-c2ccc(Cl)cc2)cc1-c1ccc(S(N)(=O)=O)cc1	1.99	4.57	4.42	4.35	9.49	3.98	8.49	1.69	3.72	2.98
CN(c1ccc(NC(=O)NCCN2CCOCC2)cc1)c1ccnc(Nc2ccc(CS(C)(=O)=O)cc2)n1	1.04	1.13	0.94	2.25	2.49	0.06	0.57	2.36	4.38	1.51
NS(=O)(=O)c1ccc(N/N=C2\C(=O)Nc3cccc(CCc4ccncc4)c32)cc1	0.82	0.3	0.91	0.22	-0.46	-0.44	-0.5	0.12	0.09	0.65
COc1cc2c(cc1Nc1nc(Nc3cccc(F)c3C(N)=O)c3cc[nH]c3n1)N(C(=O)CN1CCN(C(C)C)CC1)CC2	8.82	3.64	8.43	4.61	10.1	3.86	5.6	2.44	2.36	0.72
CN(C)CCNC(=O)Nc1ccc(N(C)c2ccnc(Nc3ccc(CS(C)(=O)=O)cc3)n2)cc1	6.51	4.97	5.75	3.82	4.38	1.71	3.5	0.73	0.09	3.43
CN1CCC(n2cnc(-c3ccc(F)cc3)c2-c2ccnc(NCCO)n2)CC1	14.8	6.16	11	1.3	4.89	2.55	5.54	3.06	5.03	0.7
CC1(C)CC(n2cnc(-c3ccc(F)cc3)c2-c2ccnc(N)n2)CC(C)(C)N1	3.58	1.4	3.8	0.62	2.53	1.24	2.55	0.98	2.76	1.34
Cc1c2ccc(N(C)c3ccnc(Nc4cccc(S(N)(=O)=O)c4)n3)cc2nn1C	0.98	2.69	2.71	3.15	5.31	2.54	4.29	2.29	1.21	1.12
COc1ccc(Nc2ncc(-c3ccccc3)o2)cc1OC	3.42	0.5	2.14	0.71	3.32	0.93	3.83	-0.11	-0.56	-0.21
CCS(=O)(=O)c1ccc(OC)c(Nc2ncc(-c3cccc(F)c3)o2)c1	3.8	4.67	4.73	4.88	8.02	3.78	6.47	3.37	2.6	2.49
